A selection: hits, their analogues and other compounds. The true share with any hit is near 2.8%.
Pol beta inh: inhibitors of human DNA polymerase beta. P06746. Pol beta primer extension/strand displacement, fluorescence kinetic. 1.3% of 340,000 active. Potency, µM (series often up to 114 µM), inactives show top-dose activity change, negative = inhibition, actives largely listed as inhibitors; also: potency is read from the fitted curve at half-maximal effect; % is scaled to controls: 0 for no effect and ±100 for the full control effect
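Enzyme-only controls used 10 nM Pol beta; buffer lacking enzyme served as negative control. Compound preincubated 15 min, then 50 nM substrate added; 0 and 10 min reads at room temperature.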
PI5P4K alpha inh: PI5P4K alpha (human) kinase inhibition. P48426. 1.2% of 330,000 active. PI5P4Kalpha enzyme, ADP-Glo luminescence, 60 min; stronger effect = lower value. max response, %; active = max response of -50% or lower; inconclusive = between -30% and -50%; inactive = -30% or higher; also: value at the top dose of about 77 µM; % is scaled to controls: 0 for no effect and ±100 for the full control effect
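Enzyme plus substrate dispensed, test compounds pinned in, then ATP (5 microM final) added. After 60 min at RT, ADP-Glo reagent 1 for 45 min and reagent 2 for 30 min preceded luminescence imaging.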
POLK inh: blocks human DNA polymerase kappa activity. Q9UBT6. purified Pol kappa, fluorescent DNA synthesis assay, 10 min. Potency, µM (top dose mostly 107 µM), for the others: at the top dose activity, negative = inhibition, actives largely listed as inhibitors. 0.53% of 400,000 active. AID 588579; also: potency is read from the fitted curve at half-maximal effect; % is scaled to controls: 0 for no effect and ±100 for the full control effect
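Kinetic fluorescence readout at 0 and 10 min followed reaction start with substrate at 50 nM final. Beforehand, enzyme (10 nM Pol kappa) stood 15 min with compound at room temperature; buffer-only wells were negative controls.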
Pol iota inh: inhibitors of human DNA polymerase iota; Q9UNA4; Pol iota fluorescent replication assay, 10 min; Potency, µM (doses to about 115 µM), inactives show at the highest dose activity, negative = inhibition, usual class: inhibitors; 1% of 390,000 active; also: potency is read from the fitted curve at half-maximal effect
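Fluorescent replication assay read twice, at 0 min and 10 min after adding 50 nM (final) substrate. Enzyme (10 nM) and compounds were first incubated 15 min at room temperature; enzyme-free buffer wells were negative controls.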
WRN helicase inh: blocks human WRN helicase; WRN helicase unwinding, fluorescent forked duplex, kinetic; Q14191; 0.46% of 360,000 active; Potency, µM (highest dose often 114 µM), without a hit: at the highest dose activity change, negative = inhibition, actives largely listed as inhibitors; also: potency is read from the fitted curve at half-maximal effect; % is scaled to controls: 0 for no effect and ±100 for the full control effect; nearly all actives have a fitted effect of over 55% in size
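WRN at 20 nM final preincubated with compound 15 min at room temperature; reaction started with 100 nM fluorophore/quencher forked duplex oligonucleotide and 2 mM ATP final. Unwinding followed kinetically by red fluorescence (ex 525, em 598 nm).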
POLH inh: blocks human DNA polymerase eta activity | Potency, µM (doses to about 114 µM), for the others: at the highest dose activity change, negative = inhibition, hits mostly inhibitors | recombinant Pol eta, fluorescent DNA replication assay | 1.2% of 390,000 active | AID 588591 | Q9Y253; also: potency is read from the fitted curve at half-maximal effect; % is scaled to controls: 0 for no effect and ±100 for the full control effect
Target sequence (Q9Y253 whole entry, looked up): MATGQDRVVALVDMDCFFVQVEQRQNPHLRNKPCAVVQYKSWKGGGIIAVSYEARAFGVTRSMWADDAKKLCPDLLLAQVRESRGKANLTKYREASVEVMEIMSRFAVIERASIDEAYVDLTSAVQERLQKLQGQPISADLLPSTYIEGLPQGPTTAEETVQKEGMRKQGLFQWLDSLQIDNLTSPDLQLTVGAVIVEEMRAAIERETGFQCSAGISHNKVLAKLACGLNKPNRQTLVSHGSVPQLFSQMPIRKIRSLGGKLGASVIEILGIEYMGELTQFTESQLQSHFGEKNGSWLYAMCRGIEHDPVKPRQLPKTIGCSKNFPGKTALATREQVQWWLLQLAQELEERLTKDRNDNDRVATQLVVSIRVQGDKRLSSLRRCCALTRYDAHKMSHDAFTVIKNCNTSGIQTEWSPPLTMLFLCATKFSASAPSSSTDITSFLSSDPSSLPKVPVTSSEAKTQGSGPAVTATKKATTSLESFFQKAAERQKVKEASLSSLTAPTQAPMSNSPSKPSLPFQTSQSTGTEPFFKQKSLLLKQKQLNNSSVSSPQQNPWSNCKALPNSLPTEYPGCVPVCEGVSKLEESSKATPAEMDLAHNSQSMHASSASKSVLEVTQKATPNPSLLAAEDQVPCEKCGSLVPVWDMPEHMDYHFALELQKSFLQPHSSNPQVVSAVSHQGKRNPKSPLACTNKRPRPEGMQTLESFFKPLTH
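Fluorescent replication assay: 50 nM final substrate added after a 15 min room-temperature compound preincubation with 10 nM enzyme. Signal taken at 0 min and again at 10 min.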
The depositor's hits bear a star; ? = inconclusive; nt = not tested or not shown; [ ] = another dose, or the depositor's remark. Unless noted, calls follow the shape of the dose curve; as a rule, active = well fitted curve in the direction sought with a large enough effect; inconclusive = small, poorly fitted or top-dose-only effect, or another doubt; inactive = no such curve, though single readings can be large; an effect the other way counts as inactive or inconclusive.

SMILES	Pol beta inh	PI5P4K alpha inh	POLK inh	Pol iota inh	WRN helicase inh	POLH inh
COC(=O)c1sc(-c2ccc(Cl)cc2)cc1NC(=O)CSCC(=O)O	5.0%	-53.3*	-3.8%	-4.0%	-4.0%	-5.9%
O=C(COc1ccc2cc(-c3ccccc3)c(=O)oc2c1)NCC1CCC(C(=O)O)CC1 (centres undefined)	1.9%	-1.1	-16.4%	-29.7%	-0.1%	-9.9%
Cc1nnsc1S(=O)c1ccc(Cl)cc1 (centres undefined)	11.7%	-2.5	-14.6%	-25.9%	0.1%	-2.9%
O=C(CSc1ccsc1[N+](=O)[O-])N1CCN(c2ccccn2)CC1	?	-51.3*	?	44.7µM*	?	50.1µM*
CC(=O)Nc1ccc(NC(=O)C2CCCN2C(=O)Nc2ccc(F)c([N+](=O)[O-])c2)cc1 (centres undefined)	2.9%	-1.9	-11.6%	8.4%	7.4%	-0.5%
O=C(OCc1nnc(-c2ccccc2)o1)c1ccc([N+](=O)[O-])s1	nt	0.8	-33.2%	?	30.6%	56.2µM*
CCc1ccc2nc(NC(=O)c3ccc(N4C(=O)CCC4=O)cc3)sc2c1	27.2%	-1.5	-14.4%	7.3%	-2.5%	-15.1%
Cc1ccc(C(=O)CSc2n[nH]c(C)n2)cc1	31.5%	nt	-1.2%	-3.5%	3.6%	-9.8%
CCc1nn(C)c(N)c1C	-28.6%	1.2	3.0%	-17.5%	-5.4%	-12.4%
COC(=O)C1=C(C)N(CCCC(=O)O)C(=O)NC1c1ccccc1OS(=O)(=O)c1ccccc1[N+](=O)[O-] (centres undefined)	nt	-83.9*	-1.3%	-21.6%	-1.4%	1.1%
COc1ccc(Br)cc1C(=O)NC(=S)Nc1ccc(Cl)c(C(=O)O)c1	12.5%	-65.4*	-13.0%	?	-15.9%	?
NNC(=S)NCc1ccco1	-0.5%	-22.0	-29.9%	20µM*	-12.5%	-9.5%
Cc1cc(O)c(C(=O)/C=C/c2cccc([N+](=O)[O-])c2)c(=O)o1	?	-85.9*	?	39.8µM*	-27.2%	79.4µM*
CCCCNC(=O)C1(C)CCN1C(=O)c1cccc2c1OCCO2 (centres undefined)	nt	6.3	nt	nt	1.5%	nt
O=c1c2ccccc2ncn1-c1ccc(Cl)cc1Cl	26.2%	7.4	-2.8%	23.8%	-10.7%	-16.3%
c1ccc2c(c1)nc1n2CCS1	-6.4%	1.2	89.1µM*	-4.4%	-12.7%	-16.1%
Cc1cc(C)cc(NC(=O)N2CCN(C(=O)c3nsc4ccccc34)CC2)c1	35.8%	nt	-4.7%[60.1 µM]	-12.2%	nt	3.5%
O=C(c1ccccc1)c1ccccc1N1C(=O)C=CC1=O	3.2%	?	-14.8%	108.7%	12.6µM*	-10.2%
O=C1CC(c2ccccc2)=C(c2ccccc2)C1c1ccccc1 (centres undefined)	nt	-10.6	-4.5%	6.6%	-0.8%	-9.3%
COc1ccc(C(=O)/C(C#N)=N/Nc2cccc([N+](=O)[O-])c2)cc1	-1.5%	-1.9	-17.1%	-3.6%	-11.7%	-4.1%
COc1ccc(-n2c(O)c(/C=N/NS(=O)(=O)c3cccc([N+](=O)[O-])c3)c3ccccc3c2=O)cc1OC	-20.0%	-10.1	-9.1%	?	14.1µM*	-10.5%
O=C(O)c1ccc(OC2CSC2)cc1	5.6%	-3.5	-2.4%	?	-11.9%	20µM*
Cc1ccc(-c2n[nH]c(=S)n2/N=C/C=C/c2ccccc2[N+](=O)[O-])cc1	31.6µM*	-16.7	-11.7%	?	?	?
Cc1nc(N2CCN(C(=O)c3ccco3)CC2)c(C#N)c2c1CCCC2	0.6%	-1.9	-13.2%	79.7%	-5.3%	-11.2%
Cc1cc(/C=C/c2c(C)cnc3ccccc23)ccc1N(C)C	nt	nt	-12.0%	?	nt	nt
O=C(N/N=C\C=C\c1ccco1)c1cncc(Br)c1	?	-53.0*	89.1µM*	20µM*	?	?
O=C1c2ccccc2C(=Cc2cccnc2)c2ccccc21	nt	-54.1*	nt	nt	-4.4%	-27.3%

High-throughput results: PubChem BioAssay, National Center for Advancing Translational Sciences (NCATS)
